# PI5P4K alpha inh: blocks human PI5P4K alpha kinase activity | PI5P4Kalpha enzyme, ADP-Glo luminescence, 60 min; stronger effect = lower value | max response, % | hit rate 1.2% among 330,000; active = max response of -50% or lower; inconclusive = between -30% and -50%; inactive = -30% or higher; note: value at the top dose of about 77 µM; % is set by controls: 0 for no effect and ±100 for the full control effect
#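 qHTS, 1536-well: enzyme/substrate mix, compound by pin tool, 5 microM ATP final; RT 60 min; ADP-Glo reagents 1 (45 min) then 2 (30 min); luminescence.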
# POLI inh: inhibitors of human DNA polymerase iota. AID 588590. Pol iota fluorescent replication assay, 10 min. Q9UNA4. hit rate 1% among 390,000. Potency, µM (top dose mostly 115 µM), for the others: top-dose activity, negative = inhibition, actives largely listed as inhibitors; note: potency is the fitted concentration of half-maximal effect
#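 Pol iota at 10 nM preincubated 15 min with compounds at room temperature; reaction started with fluorescent substrate, 50 nM final. Fluorescence read kinetically at 0 and 10 min; buffer-only wells as negative control.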
# POLH inh: DNA polymerase eta (human) inhibition | Q9Y253 | recombinant Pol eta, fluorescent DNA replication assay | Potency, µM (doses to about 114 µM), for inactives: at the highest dose activity change, negative = inhibition, most hits filed as inhibitors | hit rate 1.2% among 390,000 | AID 588591; note: potency is the fitted concentration of half-maximal effect; % is set by controls: 0 for no effect and ±100 for the full control effect
# Target sequence (Q9Y253 whole entry, looked up): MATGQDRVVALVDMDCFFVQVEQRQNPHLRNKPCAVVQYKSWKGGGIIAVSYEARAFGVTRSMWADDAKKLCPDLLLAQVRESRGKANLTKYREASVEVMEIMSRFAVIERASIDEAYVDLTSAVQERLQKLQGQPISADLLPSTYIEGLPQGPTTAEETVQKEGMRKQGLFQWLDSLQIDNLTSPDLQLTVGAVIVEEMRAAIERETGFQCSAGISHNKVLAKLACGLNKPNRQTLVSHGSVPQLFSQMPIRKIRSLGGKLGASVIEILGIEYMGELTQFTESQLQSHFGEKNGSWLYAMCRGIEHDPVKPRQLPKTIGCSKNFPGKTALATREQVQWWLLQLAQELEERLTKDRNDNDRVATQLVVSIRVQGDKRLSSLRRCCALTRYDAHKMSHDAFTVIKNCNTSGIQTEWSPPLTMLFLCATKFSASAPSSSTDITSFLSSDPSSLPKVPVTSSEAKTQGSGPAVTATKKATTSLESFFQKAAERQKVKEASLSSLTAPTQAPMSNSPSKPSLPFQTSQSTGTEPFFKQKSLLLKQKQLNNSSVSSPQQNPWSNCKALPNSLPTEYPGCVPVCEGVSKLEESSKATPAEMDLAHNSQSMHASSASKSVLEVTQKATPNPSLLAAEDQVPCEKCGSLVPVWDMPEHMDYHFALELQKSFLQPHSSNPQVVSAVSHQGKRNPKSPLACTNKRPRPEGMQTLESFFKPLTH
#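 Fluorescent replication assay: 50 nM final substrate added after a 15 min room-temperature compound preincubation with 10 nM enzyme. Signal taken at 0 min and again at 10 min.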
# POLK inh: inhibitors of human DNA polymerase kappa; purified Pol kappa, fluorescent DNA synthesis assay, 10 min; Potency, µM (doses to about 107 µM), for the others: at the top dose activity, negative = inhibition, actives largely listed as inhibitors; Q9UBT6; hit rate 0.53% among 400,000; note: potency is the fitted concentration of half-maximal effect; % is set by controls: 0 for no effect and ±100 for the full control effect
#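 50 nM final substrate added after 15 min RT preincubation of 10 nM Pol kappa with compound; fluorescence read at 0 and 10 min.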
# POLB inh: DNA polymerase beta (human) inhibition; Potency, µM (series often up to 114 µM), without a hit: top-dose activity change, negative = inhibition, actives largely listed as inhibitors; Pol beta primer extension/strand displacement, fluorescence kinetic; hit rate 1.3% among 340,000; P06746; note: potency is the fitted concentration of half-maximal effect; % is set by controls: 0 for no effect and ±100 for the full control effect
#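 Homogeneous kinetic assay of primer extension and strand displacement by 10 nM Pol beta, preincubated 15 min at room temperature with compound before 50 nM substrate (final) was added. Read at 0 and 10 min; four-parameter Hill fit.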
# WRN inhibitor: WRN helicase (human) inhibition. Potency, µM (doses to about 114 µM), for inactives: at the highest dose activity change, negative = inhibition, usual class: inhibitors. AID 651768. WRN helicase unwinding, fluorescent forked duplex, kinetic. Q14191. hit rate 0.46% among 360,000; note: potency is the fitted concentration of half-maximal effect; % is set by controls: 0 for no effect and ±100 for the full control effect; nearly all actives have a fitted effect of over 55% in size
#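 WRN at 20 nM final preincubated with compound 15 min at room temperature; reaction started with 100 nM fluorophore/quencher forked duplex oligonucleotide and 2 mM ATP final. Unwinding followed kinetically by red fluorescence (ex 525, em 598 nm).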
# * hit, by the source's call; i = inactive; ? = inconclusive; nt = not tested or not shown; ! = a repeat was not active; [ ] = remark or other dose. Compounds with a hit are over-represented: about 2.8% of the library has one in this group of screens. Unless noted, calls come from the whole dose curve; as a rule, active = well fitted curve in the direction sought with a large enough effect; inconclusive = small, poorly fitted or top-dose-only effect, or another doubt; inactive = no such curve, though single readings can be large; an effect the other way counts as inactive or inconclusive.
SMILES,PI5P4K alpha inh,POLI inh,POLH inh,POLK inh,POLB inh,WRN inhibitor
Cc1ccc(NC(=O)CCC(=O)N2Cc3ccccc3Oc3ncccc32)cc1Cl,nt,-26%,-3%,-10%,-2%,nt
N#Cc1c(-c2cccnc2)c2c([nH]c1=O)-c1ccccc1OC2,-59*,14%,-11%,-2%,2%,-4%
COCCN(CC(=O)Nc1cccc(C)c1C)C(=O)c1cc2c(s1)CCC2,?,89µM*,?,?,nt,1%[11.6 µM]
COc1cc(C2CC(=O)N3CN(c4ccccc4C)CSC3=C2C#N)cc(OC)c1OC (stereo unspecified),nt,nt,nt,nt,-2%,nt
Cc1cc(C)c(NC(=O)Cn2c(=O)n(-c3cccc(C(F)(F)F)c3)c(=O)c3c(C)c(C)sc32)c(C)c1,nt,-4%,nt,-13%,-12%,nt
COC(=O)CN1C(=O)[C@H]2[C@@H](c3ccc(C)o3)N3C(=O)CN(Cc4ccc(-c5ccccc5)cc4)C(=O)[C@@]3(C)[C@H]2C1=O,-62*,-15%,-5%,6%,35%,7%
O=C(O)CCCCC1CCSS1 (stereo unspecified),1,19%,0%,6.7µM*!,1.1µM*,-21%
O=C(O)c1ccc(-c2nc(-c3ccc(Cl)c(Cl)c3)cs2)cc1,-3,-5%,-15%,11%,10%,10%
O=C(OCc1ccccc1)N1CCN(C(c2ccnc3ccccc23)c2nnnn2-c2ccc3c(c2)OCCO3)CC1 (stereo unspecified),-3,nt,nt,nt,nt,-1%
Cc1ccc(NC(=O)Nc2nnc(-c3ccncc3)s2)cc1C,-2,22µM*,89µM*,?,1%,-5%[11.6 µM]
O=c1c2cc(F)ccc2sn1-c1ccccc1,-85*,-13%,-5%,-6%,nt,-5%
COc1cccc(/C=C2\Oc3cc(OCC(=O)N4CCC[C@H]4C(=O)O)ccc3C2=O)c1,-25,1%,45µM*,-4%,-2%,-10%[11.6 µM]
COc1ccc(N2CCN(C(=O)c3cc4c(=O)n(Cc5cccs5)ccc4nc3C)CC2)cc1,nt,1%,3%,-27%,-9%,nt
COc1ccccc1C(c1c(O)nc(SC)[nH]c1=O)c1c(O)nc(SC)[nH]c1=O,-51*,9%,-15%,-9%,nt,-13%
CC(=O)C1=C(O)C(=O)N(Cc2ccccc2)C1c1ccco1 (stereo unspecified),-3,?,45µM*,-21%,?,-5%[57.1 µM]
Cc1ccc(CNC(=O)c2c[nH]c3ccc(S(=O)(=O)Nc4ccc(C(C)C)cc4)cc3c2=O)cc1,nt,?,79µM*,2%[60.1 µM],-30%,nt
Cc1nnc(Sc2cc(C(=O)NCc3ccco3)c3ccccc3n2)s1,-12,?,?,-12%,22µM*,9%
CCOC(=O)c1cc(-c2cc3ccccc3o2)nc2c1c(=O)[nH]c(=O)n2CCOC,-8,9%,?,-6%,23%,0%
O=c1cc(-c2ccc(O)c(O)c2)oc2ccc3ccccc3c12,-20,?,?,-24%,nt,-30%
CC(C)CC(NC(=O)C1CCC(=O)N1C(=O)OCc1ccccc1)C(=O)NC(Cc1ccccc1)C(N)=O (stereo unspecified),-2,-15%,-9%,-3%,26%,0%
CCn1c2ccccc2c2cc(NC(=O)COC(=O)c3ccccc3F)ccc21,5,23%,-15%,-12%,24%,-9%[57.1 µM]
CCc1nc2c(OCc3cc(Cl)cc(Cl)c3)cccn2c1N(C=O)Cc1ccc(OC)cc1,5,nt,nt,nt,nt,-7%
CC1=NN(c2ccccc2)C(=O)/C1=C\C=C\c1ccccc1,17,?,79µM*,-16%,?,-14%[11.6 µM]
CC1=C(C(=O)O)N2C(=O)C(NC(=O)C(N)c3ccc(O)cc3)C2SC1 (stereo unspecified),nt,nt,nt,1%[60.1 µM],nt,nt
Cc1ccn2c(=O)nc(SCC(=O)OCc3ccccc3)nc2c1,?,45µM*,50µM*,?,nt,-27%
SMILES,PI5P4K alpha inh,POLI inh,POLH inh,POLK inh,POLB inh,WRN inhibitor
COc1ccc(/C=C/c2ccccn2)cc1,nt,11%,nt,-3%,nt,nt
O=c1[nH]c(=S)[nH]nc1Cc1ccc(Cl)c(Cl)c1,-76*,?,-4%,-25%,7%,-16%
CC(C)CN(CC(C)C)c1ccc(/C=C/c2nc3ccccc3s2)cc1,nt,?,nt,-6%,nt,nt
O=C(Nc1nnc(-c2ccncc2)s1)C1CCCO1 (stereo unspecified),-12,-2%,?,-2%,-10%,-11%
CC1=CC(=O)CC2C1(C)CCC(C)C2(C)CCC(C)CC(=O)O (stereo unspecified),-12,89µM*,79µM*,-28%,45µM*,-4%[11.6 µM]
CCC(CO)Oc1cc(NC(=O)c2ccc(F)cc2)c2ncn(C(C)C)c2c1 (stereo unspecified),-6,26%,-12%,-17%,nt,1%
O=C1NN(c2cccc(Br)c2)C(=O)/C1=C/c1cccs1,-4,?,79µM*,-5%,-2%,2%
CNC[C@H](O)c1ccc(O)c(O)c1,-1,?,0%[57.1 µM],7.1µM*!,-7%[57.1 µM],nt
O=C(CSc1n[nH]c(-c2ccccc2)n1)NC(=O)NCc1ccco1,-55*,45µM*,?,?,35µM*,-21%[57.1 µM]
O=C(COC(=O)c1cccc(NS(=O)(=O)/C=C/c2ccccc2)c1)Nc1ccccc1OC(F)F,4,?,-28%,-14%,21%,-23%
CC1=C(CCC(=O)O)c2cc3nc(cc4[nH]c(cc5[nH]c(cc1n2)c(C)c5C(C)O)c(C)c4C(C)O)C(C)=C3CCC(=O)O (stereo unspecified),nt,nt,nt,20µM*,nt,nt
O=C(NC1CCCCC1)C(c1ccc(-c2ccccc2)cc1)n1c(=O)c(-c2ccco2)nc2ccccc21 (stereo unspecified),-92*,nt,nt,nt,nt,-22%
COC(=O)c1c(C(=O)OC)c(-c2ccc(Cl)c(Cl)c2)n2c1CCC2,nt,22%,-2%,5%,10%,-12%
COc1ccc(C)cc1NC(=O)CSc1ccc(-c2ccco2)nn1,?,32µM*,?,?,-3%,-13%[11.6 µM]
COc1ccc(C)cc1NC(=O)CSc1nnc(-c2ccco2)n1N,5,23%,13%,-28%,-2%,-3%
COc1cccc(NC(=O)c2cc3cccc(OC)c3o/c2=N\O)c1,nt,nt,nt,nt,6%,nt
COc1ccc(Cn2c(=O)c3ccccc3n3c(-c4ccc(C)cc4)nnc23)cc1,nt,25%,-13%,7%,30%,nt
O=C1[C@H](Cc2ccccc2)NC/C=C\C[C@H](c2ccc(Cl)cc2)N1Cc1ccc(Cl)cc1,nt,7%,nt,-22%,nt,nt
CC1=NN(c2ccccc2)C(=O)/C1=C/c1cccs1,9,1.3µM*,-13%,-3%,2%,?
COc1cc(NC(=O)c2c3c(nc4ccccc24)CCC3)cc(OC)c1,-2,8%,0%,-24%,?,-7%
O=C1c2ccccc2-c2n[nH]c3cccc1c23,-2,?,?,?,32µM*,-3%[11.6 µM]

# Screening results as filed in PubChem.
